Values without a mark were called inactive. Inconclusive results are not listed. Entries that show only a call come without a potency. The source made the active and inactive calls. Unless noted, calls follow the shape of the dose curve; as a rule, active = well fitted curve in either direction with a large enough effect (not every such curve was filed as active); inconclusive = small, poorly fitted or top-dose-only effect, or another doubt; inactive = flat fitted curve, though single readings scatter.
What was measured:
[1] = AP1 Signaling Pathway (AID 357); settings: ME-180 AP-1-bla reporter, EGF-induced, beta-lactamase ratio, 5 h; at 17.2 µM (top of the series) unless noted;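 also: ME-180 reporter cells stimulated with EGF at its EC50 level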
How it was run: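 A ratiometric CCF4 readout (405 nm excitation; 460 and 530 nm emission) quantified AP-1-driven beta-lactamase in ME-180 cells after 5 h with compound and EC50 EGF; AC50 values were derived for activators and inhibitors.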

[2] = NFAT Signaling Pathway (AID 444); settings: Jurkat NFAT-bla M1, carbachol, beta-lactamase ratio, 5 h; at 17.2 µM (top of the series) unless noted;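 also: carbachol stimulus at about its EC50 of 1 µM final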
How it was run: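 Jurkat cells with NFAT-driven β-lactamase reporter and co-expressed M1 receptor, stimulated with carbachol (final 1 uM, ~EC50), compound titration, 5 h at 37 °C. CCF4 loaded 1 h at RT; 460/530 nm ratio gave %activity and AC50.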

[3] = Stat Signaling Pathway (AID 446);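 also: ME-180 cervical cancer cells given 40 pM IL-6 alongside compound; SIE-controlled beta-lactamase reporter measured as 460/530 nm FRET emission ratio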
How it was run: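 Reporter line: ME-180 cervical carcinoma, SIE-beta-lactamase. Treatment: compound with 40 pM IL-6, 5 hrs, 37 C, in low-serum OPTI-MEM with 10 mM HEPES pH 7.3. Detection: 460/530 nm fluorescence.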

[4] = biological target: Glucocorticoid receptor (Homo sapiens) (UniProt P04150); experiment: GR-GFP Redistribution (AID 450;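 active = compounds whose dose series gives a full or clear partial fitted curve of increased nuclear translocation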; also: potency is read from the fitted curve at half-maximal effect); settings: U2OS GR-GFP nuclear translocation, laser cytometry, 2 h
Glucocorticoid receptor (Homo sapiens), sequence (P04150 whole entry, looked up, the tested form may be a part): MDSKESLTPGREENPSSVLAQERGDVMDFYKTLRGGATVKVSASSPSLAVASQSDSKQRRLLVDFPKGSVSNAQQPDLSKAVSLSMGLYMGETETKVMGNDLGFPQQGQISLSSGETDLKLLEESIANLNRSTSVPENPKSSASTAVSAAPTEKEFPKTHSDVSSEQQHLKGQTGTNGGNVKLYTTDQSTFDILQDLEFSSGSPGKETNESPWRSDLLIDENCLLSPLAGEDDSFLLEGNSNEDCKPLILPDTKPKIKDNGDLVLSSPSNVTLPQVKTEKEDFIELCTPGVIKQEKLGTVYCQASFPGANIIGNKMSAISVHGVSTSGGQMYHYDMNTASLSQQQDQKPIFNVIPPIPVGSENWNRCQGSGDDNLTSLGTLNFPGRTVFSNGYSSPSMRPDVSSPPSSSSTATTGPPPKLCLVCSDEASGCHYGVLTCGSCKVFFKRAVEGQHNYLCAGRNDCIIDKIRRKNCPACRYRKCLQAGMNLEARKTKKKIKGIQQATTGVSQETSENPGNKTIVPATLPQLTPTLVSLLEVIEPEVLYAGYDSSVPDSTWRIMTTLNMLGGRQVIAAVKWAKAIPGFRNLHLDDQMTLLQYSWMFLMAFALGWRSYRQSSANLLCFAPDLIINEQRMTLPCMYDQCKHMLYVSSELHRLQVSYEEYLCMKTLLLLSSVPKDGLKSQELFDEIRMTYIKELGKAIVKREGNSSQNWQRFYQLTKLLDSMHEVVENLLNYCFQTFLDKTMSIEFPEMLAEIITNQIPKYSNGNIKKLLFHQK

[5] = qHTS Assay for Identification of Small Molecule Agonists for Hypoxia Response Element Signaling Pathway (AID 914; active = well fitted activation curve with a large enough effect in the signal ratio, with a control signal flat, not every such curve was filed as active; the % refers to the signal ratio); settings: ME-180 (cervical carcinoma) HRE-bla reporter, beta-lactamase ratio, CoCl2, 17 h; activation: active compounds read high
How it was run: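 Read-out: CCF4 FRET ratio of 460nm to 530nm emission (excitation 405nm) after 2.5 hours at room temperature, taken from HRE-bla ME-180 cells that had been exposed to compound and EC50 CoCl2 for 17 hours.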

[6] = biological target: Glucocorticoid receptor (Homo sapiens) (UniProt P04150); experiment: GR-EFC Redistribution (AID 451; calls by dose curve; also: potency is read from the fitted curve at half-maximal effect); settings: CHO-K1 GR-EFC translocation, beta-gal luminescence, 2 h
How it was run: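 CHO-K1 cells expressing nuclear EA and GR-ED fragments of b-gal; compounds titrated up to 46 uM final, 2 h at 37 C. GR nuclear translocation read as complemented b-gal luminescence after 1 h RT detection.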

[7] = biological target: Mitogen-activated protein kinase 10 (Mus musculus) (UniProt Q61831); experiment: JNK3 AlphaScreen Assay (AID 530);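 also: kinase came from lysate of stimulated human HepG2 cells; signal reports phosphorylation of biotinylated GST-cJun 1-79 at Ser73 with 10 µM ATP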
How it was run: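 Pre-activated (IL-1β/TNFα) JNK3 in HepG2 lysates phosphorylates biotin-GST-cJun(1-79), 10 uM ATP; anti-phospho-cJun(Ser73) AlphaScreen read at room temperature, pH 7.6 Tris buffer. Compounds pre-incubated 15 min as titrations.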

[8] = biological target: 3',5'-cyclic-AMP phosphodiesterase 4B (Homo sapiens) (UniProt Q07343); experiment: qHTS Assay for Inhibitors of PDE-IV (AID 607; active = well fitted activation curve with a large enough effect in the main read-out, with a control signal flat, not every such curve was filed as active)
3',5'-cyclic-AMP phosphodiesterase 4B (Homo sapiens), sequence (Q07343 whole entry, looked up): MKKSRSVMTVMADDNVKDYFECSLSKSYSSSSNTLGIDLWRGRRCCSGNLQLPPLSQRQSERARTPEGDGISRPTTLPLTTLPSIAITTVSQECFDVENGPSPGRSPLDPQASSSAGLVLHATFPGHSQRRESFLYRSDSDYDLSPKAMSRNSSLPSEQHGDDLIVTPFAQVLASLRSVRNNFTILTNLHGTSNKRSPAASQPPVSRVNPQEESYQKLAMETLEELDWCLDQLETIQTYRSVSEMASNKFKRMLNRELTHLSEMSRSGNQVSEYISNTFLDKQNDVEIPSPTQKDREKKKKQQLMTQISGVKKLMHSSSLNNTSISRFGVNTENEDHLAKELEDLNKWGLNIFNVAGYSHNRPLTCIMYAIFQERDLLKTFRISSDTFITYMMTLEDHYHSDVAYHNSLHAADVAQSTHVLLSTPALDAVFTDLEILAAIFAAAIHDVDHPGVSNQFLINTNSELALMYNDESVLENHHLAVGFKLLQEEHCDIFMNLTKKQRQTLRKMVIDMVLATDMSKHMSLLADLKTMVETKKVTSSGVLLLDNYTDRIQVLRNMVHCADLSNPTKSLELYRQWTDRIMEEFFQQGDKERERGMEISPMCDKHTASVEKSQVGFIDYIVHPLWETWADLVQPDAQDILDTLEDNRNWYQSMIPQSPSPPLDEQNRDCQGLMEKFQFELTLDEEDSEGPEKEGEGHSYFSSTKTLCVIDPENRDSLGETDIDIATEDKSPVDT
How it was run: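 Cell-based read-out of cAMP via a modified cyclic nucleotide-gated channel and membrane potential dye (535/590 nm) in HEK293 cells expressing PDE4 endogenously. Compounds tested up to 22.9 uM final; 100 uM RO 20-1724 reference.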

[9] = biological target: Guanine nucleotide-binding protein G(i) subunit alpha-1 (Homo sapiens) (UniProt P63096); experiment: qHTS Assay for Inhibitors of RGS12 GoLoco Motif Activity (Green Fluorophore) (AID 879; active = well fitted curve in the direction sought with a large enough effect; an effect the other way counts as inactive or inconclusive; also: potency is read from the fitted curve at half-maximal effect)
Guanine nucleotide-binding protein G(i) subunit alpha-1 (Homo sapiens), sequence (P63096 whole entry, looked up): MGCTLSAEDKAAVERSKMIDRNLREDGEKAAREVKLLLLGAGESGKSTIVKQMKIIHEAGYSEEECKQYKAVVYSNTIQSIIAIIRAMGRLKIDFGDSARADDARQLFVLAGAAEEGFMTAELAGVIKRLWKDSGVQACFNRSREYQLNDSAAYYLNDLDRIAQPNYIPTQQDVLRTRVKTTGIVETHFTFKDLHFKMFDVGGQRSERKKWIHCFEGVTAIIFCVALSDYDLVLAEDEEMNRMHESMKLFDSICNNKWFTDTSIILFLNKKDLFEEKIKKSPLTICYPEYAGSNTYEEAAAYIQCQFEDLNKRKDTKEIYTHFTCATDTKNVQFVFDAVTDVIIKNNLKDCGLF
How it was run: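 Fluorescence polarization assay: 50 nM Gαi1 with 10 nM FITC-labeled RGS12 GoLoco peptide in 10 mM Tris pH 7.5, 150 mM NaCl, 0.1 mM GDP, 0.05% NP40, 10 min at room temperature with compound.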

[10] = biological target: Muscarinic acetylcholine receptor M1 (Rattus norvegicus) (UniProt P08482); experiment: qHTS Assay for Antagonists of Acetylcholine Muscarinic M1 Receptor: Measurement of IP-One Response (AID 944; active = well fitted curve in the direction sought with a large enough effect; an effect the other way counts as inactive or inconclusive; also: nearly all actives have a fitted effect of over 75% in size)
Muscarinic acetylcholine receptor M1 (Rattus norvegicus), sequence (P08482 whole entry, looked up): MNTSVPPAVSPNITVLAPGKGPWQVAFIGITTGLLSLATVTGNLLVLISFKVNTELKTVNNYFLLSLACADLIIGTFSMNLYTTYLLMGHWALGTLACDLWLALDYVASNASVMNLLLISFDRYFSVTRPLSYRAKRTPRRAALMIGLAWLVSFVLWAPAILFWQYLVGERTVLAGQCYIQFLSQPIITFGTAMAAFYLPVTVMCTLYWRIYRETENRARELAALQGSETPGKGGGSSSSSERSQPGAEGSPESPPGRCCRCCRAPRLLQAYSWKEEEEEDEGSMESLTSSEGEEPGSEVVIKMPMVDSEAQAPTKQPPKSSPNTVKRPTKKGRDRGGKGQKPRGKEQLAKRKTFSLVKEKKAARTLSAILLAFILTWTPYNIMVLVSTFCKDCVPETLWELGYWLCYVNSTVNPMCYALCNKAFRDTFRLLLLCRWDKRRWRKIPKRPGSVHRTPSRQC
How it was run: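 CHO cells stably expressing rat M1, pretreated 10 min with compound, then stimulated 30 min with carbachol at EC80 (200 nM) in LiCl-containing buffer pH 7.4; IP1 accumulation read by HTRF competition (665/620 nm).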

[11] = biological target: Pyruvate kinase (Leishmania mexicana) (UniProt Q27686); experiment: qHTS Validation Assay for Inhibitors of Leishmania Mexicana Pyruvate Kinase (AID 945; active = well fitted curve in the direction sought with a large enough effect; an effect the other way counts as inactive or inconclusive)
Pyruvate kinase (Leishmania mexicana), sequence (Q27686 2-499 E452W): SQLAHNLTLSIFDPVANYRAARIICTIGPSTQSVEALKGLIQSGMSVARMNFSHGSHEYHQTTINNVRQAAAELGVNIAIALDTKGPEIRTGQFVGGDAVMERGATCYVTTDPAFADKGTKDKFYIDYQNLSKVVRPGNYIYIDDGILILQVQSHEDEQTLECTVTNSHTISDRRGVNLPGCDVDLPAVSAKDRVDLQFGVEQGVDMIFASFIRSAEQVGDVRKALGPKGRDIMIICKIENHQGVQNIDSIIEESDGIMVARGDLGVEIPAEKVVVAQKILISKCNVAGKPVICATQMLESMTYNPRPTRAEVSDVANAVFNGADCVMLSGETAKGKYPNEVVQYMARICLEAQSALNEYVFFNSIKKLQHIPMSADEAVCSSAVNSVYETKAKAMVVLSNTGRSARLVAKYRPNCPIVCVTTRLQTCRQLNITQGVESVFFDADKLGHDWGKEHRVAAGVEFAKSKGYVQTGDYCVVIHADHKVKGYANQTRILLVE
How it was run: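 Substrate mix (0.5 mM PEP, 0.1 mM ADP, 7 mM MgCl2, 50 mM KCl, pH 7.2 imidazole) received compound by pin tool, then 0.2 nM LmPYK E451W. After 1 h at room temperature, PKLight was added and luminescence measured.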

[12] = biological target: Pyruvate kinase PKM (Homo sapiens) (UniProt P14618); experiment: qHTS Assay for Activators of Human Muscle Pyruvate Kinase (AID 954; active = well fitted curve in the direction sought with a large enough effect, not every such curve was filed as active)
Pyruvate kinase PKM (Homo sapiens), sequence (P14618 whole entry, looked up): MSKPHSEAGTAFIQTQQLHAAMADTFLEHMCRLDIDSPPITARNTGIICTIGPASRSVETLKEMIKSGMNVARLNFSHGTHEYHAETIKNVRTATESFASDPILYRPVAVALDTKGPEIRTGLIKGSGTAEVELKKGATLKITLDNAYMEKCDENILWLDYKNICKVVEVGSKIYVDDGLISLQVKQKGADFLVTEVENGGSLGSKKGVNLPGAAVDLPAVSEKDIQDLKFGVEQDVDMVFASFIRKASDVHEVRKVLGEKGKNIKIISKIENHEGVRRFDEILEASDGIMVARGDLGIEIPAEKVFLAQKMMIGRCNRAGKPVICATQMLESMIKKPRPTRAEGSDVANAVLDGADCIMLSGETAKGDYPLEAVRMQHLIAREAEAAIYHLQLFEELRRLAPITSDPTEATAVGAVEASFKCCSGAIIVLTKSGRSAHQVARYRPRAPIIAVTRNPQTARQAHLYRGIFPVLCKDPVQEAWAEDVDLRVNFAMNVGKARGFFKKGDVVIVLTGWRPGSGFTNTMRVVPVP
How it was run: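 Human PKM2 activity is measured as ATP generation, detected by luciferase-coupled luminescence. The enzyme (0.1 nM) acts on 0.5 mM PEP and 0.1 mM ADP for 1 h at ambient temperature; data are normalized to uninhibited and full-inhibition wells.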

[13] = biological target: Alpha-galactosidase (Coffea arabica) (UniProt Q42656); experiment: Counterscreen for Glucocerebrosidase Inhibitors: qHTS Assay for Coffee Bean alpha-Galactosidase at pH 4.5 (AID 957; active = well fitted curve in the direction sought with a large enough effect; an effect the other way counts as inactive or inconclusive)
Alpha-galactosidase (Coffea arabica), sequence (Q42656 whole entry, looked up): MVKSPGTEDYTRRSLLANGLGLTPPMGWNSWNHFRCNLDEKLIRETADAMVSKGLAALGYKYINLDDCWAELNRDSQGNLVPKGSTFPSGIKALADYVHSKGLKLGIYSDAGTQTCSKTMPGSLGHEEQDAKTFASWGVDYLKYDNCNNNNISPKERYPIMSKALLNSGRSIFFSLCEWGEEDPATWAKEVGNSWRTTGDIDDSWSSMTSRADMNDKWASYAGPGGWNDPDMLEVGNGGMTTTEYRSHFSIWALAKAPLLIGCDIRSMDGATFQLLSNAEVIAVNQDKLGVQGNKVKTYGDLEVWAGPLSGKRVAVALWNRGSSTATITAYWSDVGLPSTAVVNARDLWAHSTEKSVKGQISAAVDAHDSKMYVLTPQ
How it was run: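 Coffee bean enzyme (2 nM) with 80 uM 4-methylumbelliferyl alpha-D-galactopyranoside in 50 mM citric acid, 0.005% Tween-20, pH 4.5, 20 min at room temperature; compounds 0.7 nM–77 uM. Stopped at pH 10, fluorescence 365/440 nm; AC50 from Hill fits.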

[14] = biological target: Alpha-galactosidase A (Homo sapiens) (UniProt P06280); experiment: Counterscreen for Glucocerebrosidase Inhibitors: qHTS Assay for Human alpha-Galactosidase at pH 4.5 (AID 992; active = well fitted curve in the direction sought with a large enough effect; an effect the other way counts as inactive or inconclusive)
Alpha-galactosidase A (Homo sapiens), sequence (P06280 whole entry, looked up): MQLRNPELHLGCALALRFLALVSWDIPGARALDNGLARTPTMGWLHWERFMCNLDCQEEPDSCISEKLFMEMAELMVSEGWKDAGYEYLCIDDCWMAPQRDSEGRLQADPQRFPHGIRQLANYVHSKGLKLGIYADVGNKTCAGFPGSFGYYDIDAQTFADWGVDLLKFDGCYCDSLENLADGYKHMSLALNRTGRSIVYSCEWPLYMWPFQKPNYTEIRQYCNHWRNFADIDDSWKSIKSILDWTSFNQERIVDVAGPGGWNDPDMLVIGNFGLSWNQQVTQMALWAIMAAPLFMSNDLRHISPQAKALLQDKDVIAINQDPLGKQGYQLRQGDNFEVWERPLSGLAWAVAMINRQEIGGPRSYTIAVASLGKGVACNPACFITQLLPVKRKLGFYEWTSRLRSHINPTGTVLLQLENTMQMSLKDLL
How it was run: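 Quantitative HTS: compounds tested from 0.7 nM up to 77 uM against 2 nM enzyme with 80 uM 4-MU alpha-D-galactopyranoside. The 20 min room-temperature reaction is stopped with 1M NaOH/1M glycine, pH 10.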

[15] = biological target: alpha-glucosidase (Oryza sativa, rice) (UniProt Q653V4); experiment: Counterscreen for Glucocerebrosidase Inhibitors: qHTS Assay for Rice alpha-Glucosidase at pH 5.0 (AID 997; active = well fitted curve in the direction sought with a large enough effect; an effect the other way counts as inactive or inconclusive)
How it was run: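 Rice alpha-glucosidase (4 nM final) with 400 uM 4-methylumbelliferyl-alpha-D-glucopyranoside in citrate buffer pH 5.0, 20 min at room temperature, stopped at pH 10; fluorescence 365/440 nm, compounds 0.7 nM–77 uM, AC50 from Hill fits.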

[16] = biological target: Alpha-galactosidase (Coffea arabica) (UniProt Q42656); experiment: Counterscreen for Glucocerebrosidase Inhibitors: qHTS Assay for Coffee Bean alpha-Galactosidase at pH 5.9 (AID 998; active = well fitted curve in the direction sought with a large enough effect; an effect the other way counts as inactive or inconclusive)
How it was run: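 Green coffee bean enzyme (2 nM) with 4-methylumbelliferyl alpha-D-galactopyranoside (80 uM) in 50 mM citric acid, 0.005% Tween-20, pH 5.9, 20 min at room temperature; compounds 0.7 nM–77 uM. Stopped at pH 10, fluorescence Ex365/Em440; Hill-fit AC50.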

[17] = biological target: Ubiquitin carboxyl-terminal hydrolase 1 (Homo sapiens) (UniProt O94782); experiment: Inhibitors of USP1/UAF1: Pilot qHTS (AID 504865; active = well fitted curve in the direction sought with a large enough effect; an effect the other way counts as inactive or inconclusive;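 also: rhodamine fluorescence freed from ubiquitin-rhodamine substrate followed over time; top concentration of the series differs between compounds; nearly all actives have a fitted effect of over 35% in size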)
How it was run: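 USP1/UAF1 complex (1nM) preincubated with compound 15 min at room temperature, then Ub-Rho substrate (150nM final) added. Fluorescence read kinetically at 480/540 nm, 6 reads every 60 seconds. Buffer: 50mM HEPES pH 7.8, 0.5mM EDTA, 0.1 mg/ml BSA, 1mM TCEP, 0.01% Tween-20.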

[18] = biological target: Cytochrome P450 3A4 (Homo sapiens) (UniProt P08684); experiment: qHTS Assay for Activators of Cytochrome P450 3A4 (AID 885; active = well fitted curve in the direction sought with a large enough effect; an effect the other way counts as inactive or inconclusive; also: nearly all actives have a fitted effect of over 65% in size)
Cytochrome P450 3A4 (Homo sapiens), sequence (P08684 whole entry, looked up): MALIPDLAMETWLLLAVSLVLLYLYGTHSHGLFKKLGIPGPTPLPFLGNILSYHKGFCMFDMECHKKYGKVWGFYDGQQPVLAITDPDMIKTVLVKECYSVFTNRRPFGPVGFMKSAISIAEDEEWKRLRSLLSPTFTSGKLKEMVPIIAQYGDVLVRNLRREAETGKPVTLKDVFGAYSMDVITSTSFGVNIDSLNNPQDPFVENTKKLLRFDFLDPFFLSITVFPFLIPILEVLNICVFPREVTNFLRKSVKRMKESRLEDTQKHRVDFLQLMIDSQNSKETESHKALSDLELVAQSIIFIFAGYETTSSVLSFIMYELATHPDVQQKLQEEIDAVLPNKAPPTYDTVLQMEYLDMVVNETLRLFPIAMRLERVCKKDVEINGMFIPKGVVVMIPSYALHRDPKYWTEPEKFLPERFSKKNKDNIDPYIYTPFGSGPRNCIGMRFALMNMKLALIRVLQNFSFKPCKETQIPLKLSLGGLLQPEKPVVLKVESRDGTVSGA
How it was run: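 Signal was normalized against complete inhibition by 57 uM ketoconazole. The reaction used 20nM CYP3A4 with 25uM Luciferin-PPXE, 10-min compound preincubation and a 60-min NADPH-supported step at RT.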

[19] = biological target: Cytochrome P450 2C19 (Homo sapiens) (UniProt P33261); experiment: qHTS Assay for Inhibitors and Substrates of Cytochrome P450 2C19 (AID 899; active = well fitted curve in the direction sought with a large enough effect; an effect the other way counts as inactive or inconclusive; also: nearly all actives have a fitted effect of over 60% in size)
How it was run: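 Luminescent read-out of luciferin formed from Luciferin-H EGE (10uM, equal to KM). Enzyme 5nM in 50mM KPO4; compound added, 10 min at 37C, then NADPH regenerating system for 60 min at 37C. Full inhibition defined by 57uM ketoconazole.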

[20] = biological target: Muscarinic acetylcholine receptor M1 (Rattus norvegicus) (UniProt P08482); experiment: qHTS Assay for Antagonists of Acetylcholine Muscarinic M1 Receptor: Kinetic Measurement of Intracellular Calcium Response (AID 943; active = well fitted curve in the direction sought with a large enough effect; an effect the other way counts as inactive or inconclusive; also: nearly all actives have a fitted effect of over 75% in size)
How it was run: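 CHO cells expressing rat M1 receptor, Fluo-4 loaded, preincubated 10 min with compound, then stimulated with EC80 carbachol (100 nM final). Kinetic calcium fluorescence over 4 min; response taken as peak over basal signal.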

[21] = biological target: Pyruvate kinase PKM (Homo sapiens) (UniProt P14618); experiment: qHTS Assay for Inhibitors of Human Muscle Pyruvate Kinase (AID 958; active = well fitted curve in the direction sought with a large enough effect; an effect the other way counts as inactive or inconclusive)
How it was run: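 PKM2, human, >95% pure, 0.1 nM; PEP 0.5 mM (Km), ADP 0.1 mM; 50 mM imidazole pH 7.2, 50 mM KCl, 0.01% Tween 20, 0.05% BSA; 1 h RT; luciferase luminescence readout.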

Structure (SMILES): CC1CN=C(Nc2ccc(N(C)C)cc2)S1 (stereo unspecified)
- activity change, negative = inhibition [1]: 17.8%
- activity change, negative = inhibition [2]: -26.5%
- outcome [3]: inactive
- Potency [4]: > 20.6 µM
- activation [5]: 1.86%

Structure (SMILES): C/C(Cl)=C/CC1(CN2CCCC2=O)C(=O)NC(=O)NC1=O
- activity change, negative = inhibition [1]: -3.48%
- activity change, negative = inhibition [2]: 1.12%
- outcome [3]: inactive
- Potency [4]: > 20.6 µM
- activation [5]: 3.38%

Structure (SMILES): CNc1ccc2oc(C[C@@H]3O[C@@]4(CC[C@H]3C)O[C@@H]([C@@H](C)C(=O)c3ccc[nH]3)[C@@H](C)C[C@H]4C)nc2c1C(=O)O
- activity change, negative = inhibition [1]: 6.83% [at 38 µM]
- activity change, negative = inhibition [2]: 90.4% [activator] [at 38 µM] (active)
- outcome [3]: inactive
- Potency [4]: > 46 µM
- Potency [6]: > 46 µM
- outcome [7]: inactive
- outcome [8]: inactive

Structure (SMILES): CC(C)(C)c1ccc(O)c(C[N+](C)(C)C)c1
- activity change, negative = inhibition [1]: -0.0649% [at 7.69 µM]
- activity change, negative = inhibition [2]: -16.5% [at 7.69 µM]
- outcome [3]: inactive
- Potency [4]: > 46 µM
- Potency [6]: > 9.22 µM
- activity change, negative = inhibition [7]: -0.903% [at 11.4 µM]
- outcome [8]: inactive

Structure (SMILES): O=[N+]([O-])c1ccc(O[C@H]2O[C@@H](CO)[C@@H](O)[C@@H](O)[C@@H]2F)c([N+](=O)[O-])c1
- activity change, negative = inhibition [1]: -3.88% [at 38 µM]
- activity change, negative = inhibition [2]: 14.6% [at 38 µM]
- outcome [3]: inactive
- Potency [4]: > 46 µM
- Potency [6]: > 46 µM
- outcome [7]: inactive
- outcome [8]: inactive
- Potency [9]: inactive
- Potency [10]: inactive
- Potency [11]: inactive
- outcome [12]: inactive
- outcome [13]: inactive
- outcome [14]: inactive
- outcome [15]: inactive
- outcome [16]: inactive

Structure (SMILES): CC1(C)CC(=O)C(C=NCCN2CCN(C(=O)Cc3ccc(F)cc3)CC2)=C(O)C1
- activity change, negative = inhibition [1]: -0.912%
- outcome [3]: inactive
- Potency [4]: > 20.6 µM

Structure (SMILES): C[C@H]1C[C@@H](C)C(=O)[C@@H]([C@H](O)CC2CC(=O)NC(=O)C2)C1
- activity change, negative = inhibition [1]: -97.3% (active)
- activity change, negative = inhibition [2]: -119% (active)
- outcome [7]: inactive
- outcome [8]: inactive
- Potency [17]: inactive

Structure (SMILES): CCOc1ccccc1-n1c(O)c(C=Nc2ccc(N(CC)CC)cc2)c(=O)[nH]c1=O
- activity change, negative = inhibition [1]: 3.1%
- outcome [3]: inactive
- Potency [4]: > 20.6 µM

Structure (SMILES): N[C@@H](Cc1cc(O)c(O)cc1O)C(=O)O
- activity change, negative = inhibition [1]: -19.5% [at 38 µM]
- activity change, negative = inhibition [2]: 3.11% [at 38 µM]
- Potency [4]: > 46 µM
- Potency [6]: > 46 µM
- outcome [8]: inactive
- Potency [9]: 15.8 µM (active)
- Potency [18]: inactive
- Potency [19]: inactive
- Potency [20]: inactive
- Potency [10]: inactive
- Potency [11]: inactive
- outcome [13]: inactive
- Potency [21]: inactive
- outcome [14]: inactive
- outcome [15]: inactive
- outcome [16]: inactive

Source: PubChem BioAssay (NCATS)
